Shown are actives, neighbours in structure and some others; about 27% of the full set was active somewhere.
CYP2C9 inhib = human CYP2C9 inhibition; P11712; hit rate 20% among 96,000; CYP2C9 Supersomes, luciferin-H conversion, luminescence; AID 777; inhibition, % at 5 µM;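 active means blocking of liver enzyme CYP2C9 beyond about 50% at 5 µM, limit read from the data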
Cav32 inh = human Cav3.2 channel inhibition, primary screen; O95180; Cav3.2-expressing cells, Fluo-4 calcium fluorescence FDSS; active compounds read low; B-score at 10 µM; hit rate 4% among 100,000; AID 449739;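 active means single-dose well whose peak fluorescence ratio is a statistical outlier from its plate by either plate-standardised score or position-corrected B-score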
CYP2C19 inh = blocks human cytochrome P450 2C19; hit rate 21% among 96,000; CYP2C19 Supersomes, luciferin-H EGE luminescence, 30 min; AID 778; inhibition, % at 5 µM;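 active means CYP2C19 inhibition above a set limit at 5 µM in the primary screen, cut at about 50% in these data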;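 further: plate controls were negative control wells for no effect and 2.5 mM tranylcypromine positive control for full effect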
Target sequence (P33261 whole entry, looked up): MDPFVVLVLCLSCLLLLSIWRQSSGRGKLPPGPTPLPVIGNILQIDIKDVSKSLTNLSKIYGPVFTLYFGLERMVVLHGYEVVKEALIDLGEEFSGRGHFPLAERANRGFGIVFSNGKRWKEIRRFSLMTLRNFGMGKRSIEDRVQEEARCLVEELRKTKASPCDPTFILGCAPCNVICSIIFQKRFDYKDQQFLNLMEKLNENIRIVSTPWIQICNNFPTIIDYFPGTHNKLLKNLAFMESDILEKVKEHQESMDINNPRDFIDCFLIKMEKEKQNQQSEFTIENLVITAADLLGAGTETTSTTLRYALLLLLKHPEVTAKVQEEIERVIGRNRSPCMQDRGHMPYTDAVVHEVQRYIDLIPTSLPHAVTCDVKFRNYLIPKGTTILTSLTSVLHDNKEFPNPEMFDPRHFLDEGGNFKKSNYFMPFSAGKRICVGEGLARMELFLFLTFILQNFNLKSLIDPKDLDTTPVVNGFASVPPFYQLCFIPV
CYP2C9 activ = activators of human CYP2C9 | recombinant CYP2C9, luciferin-H conversion, luminescence; active compounds read high; factor 1 = untreated enzyme, 0 = blocked | activation factor at 5 µM | hit rate 1.4% among 96,000 | AID 1024;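 active means activation factor of 2 or more for CYP2C9 at a 5 µM dose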;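 further: 0 = sulfaphenazole-blocked wells and 1 = vehicle-only wells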
CYP2C19 act = increases human CYP2C19 enzyme activity | activation factor at 5 µM | recombinant CYP2C19, luciferin-H EGE luminescence; active compounds read high; 0 = fully inhibited enzyme, 1 = untreated enzyme | 96,000 tested, under 10 active;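 active means activation factor of at least 2 at 5 µM in the primary screen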;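 further: 0 = wells with 2.5 mM tranylcypromine and 1 = vehicle-only wells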
Numbers without * were called inactive.

For Cc1ccccc1-c1nc(CN2CCC(C(=O)N3CCC(C(N)=O)CC3)CC2)c(C)o1 the results were CYP2C9 inhib -1.5, Cav32 inh 0.0509, CYP2C19 inh -7.9, CYP2C9 activ 1 and CYP2C19 act 1.1.
For O=C(c1ccccc1)N1CCCCC(Sc2nnnn2-c2ccccc2)C1=O (stereo not drawn) the results were Cav32 inh -0.917.
For CC12CC(NC(=O)N1CCc1ccccc1)c1ccccc1O2 (stereo not drawn) the results were CYP2C9 inhib 28.7, Cav32 inh -0.242, CYP2C19 inh 78.7*, CYP2C9 activ 0.7 and CYP2C19 act 0.2.
COC(=O)CS(=O)(=O)c1ccc2c(c1)CC(=O)N2 was read as CYP2C9 inhib 3.0, Cav32 inh -0.00436, CYP2C19 inh 0.1, CYP2C9 activ 1 and CYP2C19 act 1.
`O=C(CCSc1nnc(-c2ccncc2)o1)Nc1ccc(F)cc1` gave CYP2C9 inhib 56.8*, Cav32 inh 0.216, CYP2C19 inh 85.1*, CYP2C9 activ 0.4 and CYP2C19 act 0.1.
COc1cccc(N2CCN(C(=O)C3C4C=CC5(CN(Cc6ccccc6Cl)C(=O)C35)O4)CC2)c1 (stereo not drawn) was read as CYP2C9 inhib 62.1*, Cav32 inh -0.407, CYP2C19 inh 22.2, CYP2C9 activ 0.4 and CYP2C19 act 0.8.
Screening c1ccc(-n2nnnc2-n2cnc3ccccc32)cc1 returned CYP2C9 inhib 43.8, Cav32 inh -0.891, CYP2C19 inh 82.2*, CYP2C9 activ 0.6 and CYP2C19 act 0.2.
For Cn1c(N2CCOCC2)nc(-c2ccccc2)c1-c1ccccc1 the results were CYP2C9 inhib -98.0, Cav32 inh -1.15, CYP2C19 inh 6.2, CYP2C9 activ 2* and CYP2C19 act 0.9.
`CC(C)CC(=O)Nc1nc2c(c(=O)[nH]1)CCCC2` gave CYP2C9 inhib 11.6, Cav32 inh 0.589, CYP2C19 inh -3.1, CYP2C9 activ 0.9 and CYP2C19 act 1.
COc1ccc(C)cc1S(=O)(=O)N1CCN(c2cccc(C(F)(F)F)c2)CC1 was read as CYP2C9 inhib 23.7, Cav32 inh -1.9, CYP2C19 inh 97.8*, CYP2C9 activ 0.8 and CYP2C19 act 0.
`c1ccc(OCCCc2nc(-c3cccnc3)no2)cc1` gave CYP2C9 inhib 34.7, Cav32 inh 1.25, CYP2C19 inh 63.9*, CYP2C9 activ 0.7 and CYP2C19 act 0.4.
`CC(C)Nc1oc(Cc2cccc3ccccc23)nc1C#N` gave CYP2C9 inhib 55.8*, Cav32 inh -2.69, CYP2C19 inh 98.9*, CYP2C9 activ 0.4 and CYP2C19 act 0.
For CCOc1ccccc1NC(=O)CN1CCC(NC(=O)c2ccccc2)CC1 the results were CYP2C9 inhib -91.3, Cav32 inh 0.36, CYP2C19 inh 95.2*, CYP2C9 activ 1.9 and CYP2C19 act 0.
Screening O=C(CSc1nc(-c2ccccc2)nc2ccccc12)Nc1nccs1 returned CYP2C9 inhib 18.7, Cav32 inh 0.518, CYP2C19 inh 2.9, CYP2C9 activ 0.8 and CYP2C19 act 1.
For O=C(OCC(=O)N1CCN(C(=O)c2ccco2)CC1)c1ccccc1C(=O)c1ccc(Cl)cc1 the results were CYP2C9 inhib 30.8, Cav32 inh 0.436, CYP2C19 inh 20.9, CYP2C9 activ 0.7 and CYP2C19 act 0.8.
`Cc1ccc(-n2nnc(-c3nccn3C)n2)cc1` gave Cav32 inh 0.521.
For O=C(CCCOc1ccc(Cl)cc1Cl)N1CCN(c2ccccn2)CC1 the results were CYP2C9 inhib 43.3, Cav32 inh -4.08, CYP2C19 inh 75.8*, CYP2C9 activ 0.6 and CYP2C19 act 0.2.
Screening Clc1ccccc1CSc1nnc(Cn2cnc3ccccc32)n1-c1ccccc1 returned CYP2C9 inhib 2.0, Cav32 inh -2.17, CYP2C19 inh 60.7*, CYP2C9 activ 1 and CYP2C19 act 0.4.
For O=C1CCCN1c1ccc(S(=O)(=O)Oc2ccc(Cl)cc2)cc1[N+](=O)[O-] the results were CYP2C9 inhib 20.2, Cav32 inh -3.96, CYP2C19 inh 49.5, CYP2C9 activ 0.8 and CYP2C19 act 0.5.
For COc1ccc(C)cc1S(=O)(=O)N(CC(=O)Nc1cccc([N+](=O)[O-])c1)c1cc(C)cc(C)c1 the results were CYP2C9 inhib 92.8*, Cav32 inh -0.919, CYP2C19 inh -1.7, CYP2C9 activ 0.1 and CYP2C19 act 1.
For CC1(C(=O)O)Cc2ccccc2C(=O)O1 (stereo not drawn) the results were CYP2C9 inhib -3.2, Cav32 inh 2.26, CYP2C19 inh 0.3, CYP2C9 activ 1 and CYP2C19 act 1.
Screening O=C1N2CN(C(c3ccccc3)c3ccccc3)CN=C2SC1(CO)CO returned CYP2C9 inhib 1.6, CYP2C19 inh 7.5, CYP2C9 activ 1 and CYP2C19 act 0.9.
CC1CN(c2oc(COc3ccc(Cl)cc3Cl)nc2C#N)CC(C)O1 (stereo not drawn) was read as Cav32 inh -4.71*.
CC(C)(C(=O)c1ccccc1)/[N+]([O-])=C/c1ccc(F)cc1 was read as Cav32 inh 0.255.
CC(=O)Nc1cccc(NC(=O)C2CCCN2C(=O)Nc2ccc(C)cc2)c1 (stereo not drawn) was read as CYP2C9 inhib 5.8, Cav32 inh -3.75, CYP2C19 inh -1.5, CYP2C9 activ 0.9 and CYP2C19 act 1.
For O=C(NCC(c1cccnc1)N1CCN(c2ccc(F)cc2)CC1)c1cccc(Cl)c1 (stereo not drawn) the results were CYP2C9 inhib 52.1*, Cav32 inh -1.91, CYP2C19 inh 44.9, CYP2C9 activ 0.5 and CYP2C19 act 0.6.
Screening Cc1cc(C(=O)Nc2ccc(N3CCOCC3)cc2)c2ccccc2n1 returned CYP2C9 inhib -11.1, Cav32 inh 0.563, CYP2C19 inh -0.1, CYP2C9 activ 1.1 and CYP2C19 act 1.
For CCOC(=O)c1[nH]c(C)c(C(=O)OCc2c(C)noc2C)c1C the results were CYP2C9 inhib 65.1*, Cav32 inh -0.148, CYP2C19 inh 33.2, CYP2C9 activ 0.3 and CYP2C19 act 0.7.
`CCn1c(COc2ccc(Cl)cc2)nnc1SCc1nc2ccccc2[nH]1` gave CYP2C9 inhib 40.8, Cav32 inh -1.87, CYP2C19 inh 30.0, CYP2C9 activ 0.6 and CYP2C19 act 0.7.
CCN(CC)c1ccc2cc(C(=O)Nc3ccc(-n4cnnn4)c(OC)c3)c(=O)oc2c1 was read as CYP2C9 inhib 3.6, CYP2C19 inh -2.4, CYP2C9 activ 1 and CYP2C19 act 1.
O=C(CSCC(=O)N1CCCCC1)Nc1nc(-c2ccccc2)c(-c2ccccc2)s1 was read as Cav32 inh -2.83.
`CC(C)c1nnc(NC(=O)CCC(=O)NCc2ccco2)s1` gave CYP2C9 inhib -6.4, Cav32 inh -0.292, CYP2C19 inh -16.4, CYP2C9 activ 1.1 and CYP2C19 act 1.2.
